Measured values from PubChem BioAssay (Tox21).
Inconclusive results are not listed. Entries that show only a call come without a potency. The source made the active and inactive calls. Unless noted, calls follow the shape of the full dose curve.

How the values were obtained:
[1] = Nuclear factor erythroid 2-related factor 2/antioxidant responsive element (Nrf2/ARE) small molecule agonists: qHTS cell viability counter screen in human keratinocytes (AID 1919968; active = well fitted curve in the direction sought with a large enough effect in the repeat runs; an effect the other way counts as inactive or inconclusive; also: nearly all actives have a fitted effect of over 55% in size; also: potency is read from the fitted curve at half-maximal effect)
In short: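 Stably transfected HaCaT (KeratinoSens), 1,500/well. Test agents in DMSO were applied for 23 h, 37 C/5% CO2. CellTiter-Fluor was incubated 1 h before the fluorescence read.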

[2] = Nuclear factor erythroid 2-related factor 2/antioxidant responsive element (Nrf2/ARE) small molecule agonists: luciferase reporter gene qHTS assay in human keratinocytes (AID 1919969); also: nearly all actives have a fitted effect of over 35% in size; also: potency is read from the fitted curve at half-maximal effect
[3] = molecular target: Gonadotropin-releasing hormone receptor (Homo sapiens) (UniProt P30968); experiment: Human gonadotropin-releasing hormone receptor (GnRHR) small molecule agonists, calcium flux assay in GnRHR-HEK293 cells (AID 1920063); also: nearly all actives have a fitted effect of over 35% in size
In short: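 Stable human GnRHR HEK293 line. 18 h plating, then calcium dye for 1 h at 37 C. Agonist-mode compound addition from DMSO stocks; fluorescence monitored 3 min.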

[4] = molecular target: KiSS-1 receptor (Homo sapiens) (UniProt Q969F8); experiment: Human kisspeptin (KISS1R) small molecule agonists, calcium flux assay in KISS1R-HEK293 cells (AID 1920064; active = well fitted curve in the direction sought with a large enough effect in the repeat runs; an effect the other way counts as inactive or inconclusive)
In short: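 After overnight (18 h) culture at 37 C/5% CO2, human KISS1R-HEK293 cells received calcium dye for 1 h, then test compound; emission at 540 nm (excitation 480 nm) was tracked for 3 min.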

[5] = G protein-coupled receptor (GPCR) small molecule agonists, calcium flux assay: HEK293 wild type cell line counter screen (AID 1920065)
In short: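 Following 18 h incubation at 37 C/5% CO2, plates got calcium dye for 1 h; compounds, ATP or DMSO were then pinned in and fluorescence followed kinetically (480/540 nm).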

[6] = p53 small molecule agonists, cell-based qHTS assay with rat liver microsomes (AID 1963578)
In short: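 Each plate received p53RE-bla cells, then compound, then rat liver microsomes and NADPH (both 0.5 mg/mL final). Plates were held 16 h at 37 C, and beta-lactamase activity was detected with LiveBLAzer over 2 h.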

[7] = p53 small molecule agonists, cell-based qHTS assay with human liver microsomes: qHTS cell viability counter screen (AID 1963579); also: nearly all actives have a fitted effect of over 45% in size
In short: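 Tox21 library compounds, delivered from DMSO stocks, were tested on p53RE-bla cells together with 0.5 mg/mL human liver microsomes and 0.5 mg/mL NADPH (final) over 16 h at 37 C; CellTiter-Glo luminescence served as the cytotoxicity measure.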

[8] = p53 small molecule agonists, cell-based qHTS assay with rat liver microsomes: qHTS cell viability counter screen (AID 1963580); also: nearly all actives have a fitted effect of over 45% in size
In short: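 Counter screen for cytotoxicity under metabolic activation: rat liver microsomes and NADPH, 0.5 mg/mL final each, added with compounds to p53RE-bla HCT-116 cells; 16 h at 37 C, then ATP luminescence read.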

[9] = p53 small molecule agonists, cell-based qHTS assay: qHTS cell viability counter screen (AID 1963581); also: nearly all actives have a fitted effect of over 45% in size
In short: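 qHTS counter screen: 16 h compound exposure at 37 C of p53RE-bla HCT-116 cells (4,000 per well, seeded 5 h prior), cell viability by ATP luminescence.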

[10] = p53 small molecule agonists, cell-based qHTS assay (AID 1963582; active = well fitted activation curve with a large enough effect in the signal ratio in the repeat runs, not every such curve was filed as active; the % refers to the signal ratio)
In short: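 Measured: fluorescence from cleaved LiveBLAzer substrate. System: p53RE-bla cells, 16 h compound treatment at 37 C, 2 h substrate step at room temperature.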

[11] = molecular target: 5-hydroxytryptamine receptor 2A (Homo sapiens) (UniProt P28223); experiment: 5-hydroxytryptamine receptor 2A (HTR2A) small molecule antagonists, cell-based qHTS assay (AID 1963586); also: nearly all actives have a fitted effect of over 45% in size; also: potency is read from the fitted curve at half-maximal effect
In short: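 CHO cells stably expressing human HTR2A were plated for 18 h at 37 C, then loaded with calcium dye for 1 h. Compounds were preincubated 5 min at room temperature before DOI (4 nM solution) was added. Kinetic fluorescence was read for 3 min.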

[12] = molecular target: 5-hydroxytryptamine receptor 2A (Homo sapiens) (UniProt P28223); experiment: 5-hydroxytryptamine receptor 2A (HTR2A) small molecule agonists, cell-based qHTS assay (AID 1963587); also: nearly all actives have a fitted effect of over 30% in size
In short: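 HTR2A-CHO cells, plated 18 h at 37 C/5% CO2, dye-loaded 1 h at 37 C; compounds in DMSO added by pin tool (agonist mode). Intracellular calcium flux read as kinetic fluorescence on FDSS over 2 min at 1 s intervals.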

[13] = molecular target: Muscarinic acetylcholine receptor M1 (Homo sapiens) (UniProt P11229); experiment: Cholinergic receptor muscarinic 1 (CHRM1) small molecule antagonists, cell-based qHTS assay (AID 1963588); also: nearly all actives have a fitted effect of over 40% in size
In short: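 Compounds were tested at 15 concentrations in three independent runs. Dye-loaded CHRM1-CHO cells were exposed 5 min at room temperature before stimulation by acetylcholine added at 50nM. Intracellular calcium was read kinetically on FDSS for 3 min.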

[14] = molecular target: Muscarinic acetylcholine receptor M1 (Homo sapiens) (UniProt P11229); experiment: Cholinergic receptor muscarinic 1 (CHRM1) small molecule agonists, cell-based qHTS assay (AID 1963589); also: nearly all actives have a fitted effect of over 35% in size
In short: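 Kinetic fluorescence (1 s intervals) of calcium-sensitive dye in human M1 CHO cells after compound addition; cells pre-incubated 18 h at 37 C/5% CO2 and dye-loaded 1 h.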

[15] = cAMP Responsive Elements (CRE) small molecule agonists, cell-based qHTS assay (AID 1963590)
In short: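 Test agents in DMSO were incubated 3 h at 37 C/5% CO2 with CRE-bla HEK 293T cells seeded 18 h earlier; LiveBLAzer B/G FRET substrate was added and read after 2 h at room temperature.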

[16] = cAMP Responsive Elements (CRE) small molecule antagonists, cell-based qHTS assay (AID 1963591; active = well fitted inhibition curve with a large enough effect in the signal ratio in the repeat runs, not every such curve was filed as active; the % refers to the signal ratio)
In short: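 Reporter line CRE-bla HEK 293T in dialyzed-FBS DMEM; cells preincubated 18 h, treated 3 h with compound plus NKH477 (0.25 uM final); LiveBLAzer FRET, 2 h RT.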

[17] = molecular target: Beta-2 adrenergic receptor (Homo sapiens) (UniProt P07550); experiment: Adrenergic beta2 receptor (ADRB2) small molecule antagonists, cell-based qHTS assay (AID 1963592); also: series mostly up to about 92 µM; nearly all actives have a fitted effect of over 50% in size
In short: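 Assay format: CHO-ADRB2 cells, 18-20hr seeding at 37C/5% CO2, then compound plus 1nM isoproterenol agonist mix for 0.5hr RT. Homogeneous time-resolved fluorescence cAMP detection after 1hr, expressed as 665/615 nm ratio.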

[18] = molecular target: D(2) dopamine receptor (Homo sapiens) (UniProt P14416); experiment: Dopamine D2 receptor (DRD2) small molecule agonists, cell-based qHTS assay (AID 1963594); also: nearly all actives have a fitted effect of over 35% in size
In short: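 HEK293 cells stably expressing DRD2 were cultured 24 h at 37 C, then given Ro20-1724 (0.1 mM final) and compounds for 10 min at room temperature. NKH477 (200nM) was then added for 30 min. cAMP was read by HTRF.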

[19] = molecular target: D(2) dopamine receptor (Homo sapiens) (UniProt P14416); experiment: Dopamine D2 receptor (DRD2) small molecule antagonists, cell-based qHTS assay (AID 1963595; active = well fitted inhibition curve with a large enough effect in the signal ratio in the repeat runs, with a control signal flat; the % refers to the signal ratio; also: potency is read from the fitted curve at half-maximal effect)
In short: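 Antagonism was scored as restored cAMP in HEK293-DRD2 cells. These cells were stimulated with 200 nM NKH477 and 12 nM quinpirole for 30 min at room temperature, in the presence of 0.1 mM Ro20-1724.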

[20] = molecular target: Beta-2 adrenergic receptor (Homo sapiens) (UniProt P07550); experiment: Adrenergic beta2 receptor (ADRB2) small molecule agonists, cell-based qHTS assay (AID 1963593);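 also: CHO cells stably overexpressing human ADRB2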
In short: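 CHO cells stably over-expressing ADRB2 were plated overnight at 37C, then dosed with compounds plus a stimulation mix containing 100uM IBMX and 25uM Ro-20-1724 for 0.5hr at room temperature. cAMP was measured by HTRF competition, 1hr.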

Gonadotropin-releasing hormone receptor (Homo sapiens), sequence (P30968 whole entry, looked up): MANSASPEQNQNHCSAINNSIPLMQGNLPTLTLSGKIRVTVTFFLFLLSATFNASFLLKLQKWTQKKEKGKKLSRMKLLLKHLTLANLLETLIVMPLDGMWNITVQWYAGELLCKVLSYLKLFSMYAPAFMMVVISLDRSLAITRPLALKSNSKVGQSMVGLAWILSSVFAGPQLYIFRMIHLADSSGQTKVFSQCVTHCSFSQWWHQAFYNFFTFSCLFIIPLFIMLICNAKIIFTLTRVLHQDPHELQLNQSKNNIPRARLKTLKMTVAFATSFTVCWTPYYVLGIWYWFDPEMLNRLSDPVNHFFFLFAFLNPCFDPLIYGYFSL
KiSS-1 receptor (Homo sapiens), sequence (Q969F8 whole entry, looked up): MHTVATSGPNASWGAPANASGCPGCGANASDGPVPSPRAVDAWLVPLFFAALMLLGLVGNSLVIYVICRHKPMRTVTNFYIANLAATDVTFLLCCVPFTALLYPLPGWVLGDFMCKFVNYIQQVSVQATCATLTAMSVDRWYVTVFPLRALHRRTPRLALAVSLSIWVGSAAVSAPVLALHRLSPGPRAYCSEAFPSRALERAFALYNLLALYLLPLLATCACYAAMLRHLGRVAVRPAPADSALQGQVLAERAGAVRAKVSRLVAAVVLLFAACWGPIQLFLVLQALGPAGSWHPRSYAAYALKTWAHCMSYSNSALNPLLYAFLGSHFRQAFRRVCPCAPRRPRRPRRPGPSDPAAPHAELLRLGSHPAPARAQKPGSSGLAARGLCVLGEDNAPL
D(2) dopamine receptor (Homo sapiens), sequence (P14416 whole entry, looked up): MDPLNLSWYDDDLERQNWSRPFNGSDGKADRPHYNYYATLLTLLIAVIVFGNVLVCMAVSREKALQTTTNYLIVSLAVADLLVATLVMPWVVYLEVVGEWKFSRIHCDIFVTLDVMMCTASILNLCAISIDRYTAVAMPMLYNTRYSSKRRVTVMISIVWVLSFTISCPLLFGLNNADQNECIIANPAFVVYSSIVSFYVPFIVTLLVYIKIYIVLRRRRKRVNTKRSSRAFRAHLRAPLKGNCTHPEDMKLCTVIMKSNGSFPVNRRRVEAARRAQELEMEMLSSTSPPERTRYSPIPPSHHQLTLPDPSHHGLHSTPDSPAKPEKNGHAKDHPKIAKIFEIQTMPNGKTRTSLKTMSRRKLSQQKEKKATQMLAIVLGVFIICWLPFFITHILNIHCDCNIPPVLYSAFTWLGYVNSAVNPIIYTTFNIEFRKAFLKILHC
Beta-2 adrenergic receptor (Homo sapiens), sequence (P07550 whole entry, looked up): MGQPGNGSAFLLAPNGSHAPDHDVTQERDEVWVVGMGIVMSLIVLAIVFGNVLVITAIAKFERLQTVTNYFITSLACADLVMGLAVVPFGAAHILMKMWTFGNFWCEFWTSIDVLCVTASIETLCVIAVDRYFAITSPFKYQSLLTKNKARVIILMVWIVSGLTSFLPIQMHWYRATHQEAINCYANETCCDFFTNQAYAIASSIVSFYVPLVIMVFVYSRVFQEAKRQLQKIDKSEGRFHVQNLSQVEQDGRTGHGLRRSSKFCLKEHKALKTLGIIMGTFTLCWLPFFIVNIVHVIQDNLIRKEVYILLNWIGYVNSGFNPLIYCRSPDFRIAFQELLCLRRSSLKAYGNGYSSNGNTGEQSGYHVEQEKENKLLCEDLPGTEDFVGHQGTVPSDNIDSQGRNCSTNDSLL
Muscarinic acetylcholine receptor M1 (Homo sapiens), sequence (P11229 whole entry, looked up): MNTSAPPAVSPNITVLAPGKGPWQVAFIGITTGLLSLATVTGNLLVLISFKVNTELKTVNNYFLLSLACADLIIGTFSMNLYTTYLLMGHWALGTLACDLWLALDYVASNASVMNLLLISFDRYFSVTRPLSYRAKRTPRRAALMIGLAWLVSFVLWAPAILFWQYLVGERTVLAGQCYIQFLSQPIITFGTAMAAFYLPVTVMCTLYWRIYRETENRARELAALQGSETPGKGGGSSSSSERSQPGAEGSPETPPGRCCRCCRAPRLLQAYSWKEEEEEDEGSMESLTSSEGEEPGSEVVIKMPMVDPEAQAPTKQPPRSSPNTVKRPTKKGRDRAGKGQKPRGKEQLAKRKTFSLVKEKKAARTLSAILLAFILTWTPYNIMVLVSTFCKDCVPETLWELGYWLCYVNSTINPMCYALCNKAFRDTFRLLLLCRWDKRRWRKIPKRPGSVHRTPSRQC
5-hydroxytryptamine receptor 2A (Homo sapiens), sequence (P28223 whole entry, looked up): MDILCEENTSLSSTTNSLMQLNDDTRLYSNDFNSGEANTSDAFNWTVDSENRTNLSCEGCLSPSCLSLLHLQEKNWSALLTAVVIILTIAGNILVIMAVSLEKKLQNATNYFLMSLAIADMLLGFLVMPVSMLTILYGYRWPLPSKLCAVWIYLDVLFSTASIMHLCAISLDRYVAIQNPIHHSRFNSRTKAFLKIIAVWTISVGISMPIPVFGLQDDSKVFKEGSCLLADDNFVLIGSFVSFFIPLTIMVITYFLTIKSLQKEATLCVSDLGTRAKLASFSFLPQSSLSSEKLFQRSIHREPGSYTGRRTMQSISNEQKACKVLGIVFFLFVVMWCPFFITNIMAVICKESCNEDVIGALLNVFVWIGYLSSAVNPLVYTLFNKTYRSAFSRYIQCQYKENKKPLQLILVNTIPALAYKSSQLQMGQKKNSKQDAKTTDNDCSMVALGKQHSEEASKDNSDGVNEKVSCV

Compound | Potency [1] | Potency [2] | Potency [3] | Potency [4] | Potency [5] | Potency [6] | Potency [7] | Potency [8] | Potency [9] | Potency [10] | Potency [11] | Potency [12] | Potency [13] | Potency [14] | Potency [15] | Potency [16] | Potency [17] | Potency [18] | Potency [19] | Potency [20]
CC(=O)OC(C(=O)c1ccccc1)c1ccccc1 (stereo not drawn) | inactive | inactive | inactive | inactive | inactive | inactive | inactive | inactive | inactive | inactive | 0.0011 µM (active) | inactive | inactive | inactive | inactive | inactive | inactive | inactive | inactive | 
COc1cc(NS(=O)(=O)c2ccc(N)cc2)nc(C)n1 | inactive | inactive | inactive | inactive | inactive |  | inactive | inactive | inactive |  | inactive | inactive | inactive |  | inactive | inactive | inactive | inactive | inactive | inactive
O=C(OCCc1ccccc1)c1ccccc1 | inactive | 27.3 µM (active) | inactive | inactive | inactive |  | inactive |  | inactive | inactive | inactive | inactive |  | inactive |  |  | inactive | inactive | inactive | inactive
C/C(=C\c1ccc(C(=O)O)cc1)c1ccc2c(c1)C(C)(C)CCC2(C)C | inactive | inactive | inactive | inactive | inactive |  | inactive | inactive | inactive | inactive | inactive |  | inactive | inactive | inactive | inactive | inactive | inactive | inactive | 
CCc1c(C)[nH]c2c1C(=O)C(CN1CCOCC1)CC2 (stereo not drawn) | inactive | inactive | inactive | inactive | inactive |  | inactive | inactive | inactive | inactive |  | inactive |  | inactive | inactive | inactive |  | inactive | 0.75 µM (active) | 
O=C(O)CCc1nc2ccccc2[nH]1 | inactive | inactive | inactive | inactive | inactive | inactive | inactive | inactive | inactive | inactive | inactive | inactive | inactive | inactive | inactive | inactive | inactive | inactive |  | 
CCC[Si](OC)(OC)OC | inactive | inactive | inactive | inactive | inactive | inactive | inactive | inactive | inactive | inactive | inactive | inactive | inactive | inactive | inactive | inactive | inactive |  | inactive | inactive
O=C(O)CCCCCCCCCC(=O)O | inactive | inactive | inactive | inactive | inactive |  | inactive | inactive | inactive |  | inactive | inactive | inactive | inactive |  | inactive | inactive | inactive | inactive | 
CC(CN=Cc1ccccc1O)N=Cc1ccccc1O (stereo not drawn) | inactive | inactive | inactive | inactive | inactive |  | inactive | inactive | inactive | inactive | inactive |  | inactive | inactive | inactive | inactive | inactive | inactive | inactive | inactive
CC(S)C(C)S (stereo not drawn) | inactive | inactive | inactive | inactive | inactive | inactive | inactive | inactive | inactive | inactive | inactive | inactive | inactive | inactive | inactive | inactive | inactive | inactive | inactive | inactive
COC(=O)C1=C(C)NC(C)=C(C(=O)OCCc2ccc(N3CCN(C(c4ccccc4)c4ccccc4)CC3)cc2)C1c1cccc([N+](=O)[O-])c1 (stereo not drawn) | inactive | inactive | inactive | inactive | inactive | inactive | inactive | inactive | inactive | inactive | inactive | inactive | inactive | inactive | inactive | inactive | inactive | inactive | inactive | inactive
Cc1cc(C2CCCCC2)n(O)c(=O)c1 | 13.3 µM (active) | inactive | inactive | inactive | inactive | inactive |  |  | inactive |  |  |  |  |  | inactive |  | inactive | inactive |  | inactive
Nc1ccc(F)cc1F | inactive | inactive | inactive | inactive | inactive |  | inactive |  | inactive | inactive | inactive | inactive | inactive | inactive | inactive | inactive |  | inactive | inactive | inactive
O=C1c2ccccc2-c2ccccc21 | inactive | inactive | inactive | inactive | inactive |  | inactive | inactive | inactive | inactive | inactive | inactive | inactive | inactive | inactive | inactive | inactive |  | inactive | 
CCCCC(CC)COP(=O)(O)O (stereo not drawn) | inactive | inactive | inactive | inactive | inactive |  | inactive | inactive |  |  | inactive | inactive | inactive | inactive | inactive | inactive | inactive |  |  | 
